This is an account of results in PubChem BioAssay (NCI).

Where “and” joins values, the source holds several entries; their conditions need not be identical. Equal values may be shown once. Compounds without any hit were thinned out: in the full panel of roughly 83,000, 20% have a hit.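 Negative percent growth values reflect cell death: -40 means 40% of the cells present at the start died, and -100 means all died.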 Calls of active or inactive are those of the source.

The first experiment relates to OVCAR-3 ovarian. The experiment is described as follows: NCI-60 one-dose screen, 48 h (100 = growth as untreated, 0 = no growth, -100 = all killed). The settings on record: 0.0025 µM. The procedure:
Growth inhibition of the OVCAR-3 human tumor cell line is measured as a screen for anti-cancer activity. Cells are grown in 96 well plates and exposed to the test compound for 48 hours. Compounds are tested at a single concentration, which is 10^-5 M for most compounds. The reported endpoint is percent growth (GI% or GIPRCNT), where numbers from 0 - 100% represent growth inhibition, and numbers from -100% - 0 represent cell death. For example, a value of 40 represents 60% growth inhibition. A value of 0 means no net growth occurred over the course of the experiment. A value of -40 indicates 40% of cells at the beginning of the experiment died by the end of the experiment. A value of -100 means all cells are dead at the end of the experiment.
NCI-60 Human Tumor Cell Lines Screen was performed using the standard one-dose NCI protocol, which is described in more detail at https://dtp.cancer.gov/discovery_development/nci-60/default.htm.
Compounds with GIPRCNT values below 10 were considered active. Activity score was based on GIPRCNT using the following formula: […]
Score is 0 for GIPRCNT values of 100 or above, 50 for GIPRCNT values of 0, and 100 for GIPRCNT values of -100.
Consider `COc1cccc2c1C(=O)c1c(O)c3c(c(O)c1C2=O)C[C@@](O)(C(=O)CO)C[C@@H]3OC1CC(N)C(O)C(C)O1` (stereo not given in full), for which the growth was 105% (inactive).

The same experiment, now with this note: 1 µM.
Take `COc1cccc2c1C(=O)c1c(O)c3c(c(O)c1C2=O)C[C@@](O)(C(=O)CO)C[C@@H]3OC1CC(N)C(O)C(C)O1` (stereo not given in full): the growth is 81.8% (inactive).

Still in this experiment, the particulars now being: 10 µM.
On to `NC(=O)SCC(=O)NNc1ccccc1`, for which the growth was 107% (inactive).
On the same count and under the same terms, in the case of `COc1cccc2c1C(=O)c1c(O)c3c(c(O)c1C2=O)C[C@@](O)(C(=O)CO)C[C@@H]3OC1CC(N)C(O)C(C)O1` (stereo not given in full) it was 10.2% (inactive).
Same read-out and setting: for `CCN1/C(=C/C=C/C=C/c2sc3ccccc3[n+]2CC)Sc2ccccc21` the value was -64.1% (active); for `CCCC1CCC(=C2C(=O)CCC2=O)O1` (stereo not given), 101% (inactive) and 94% (inactive).
Consider `O=C(/C=C/c1cccnc1)c1ccccc1`, for which the growth was 85.8% (inactive).
As to `Clc1ccc(/C=C/c2ccccn2)c(Cl)c1`, the growth was 90.4% (inactive).
Same read-out and setting: in the case of `Nc1c2ccccc2nc2ccccc12` it was 3.88% (active) and 52.9% (inactive).
On the same count and under the same terms, for `CS(=O)(=O)OC1CC(n2ccc(=O)[nH]c2=O)OC1COC(c1ccccc1)(c1ccccc1)c1ccccc1` (stereo not given) the value was 100% (inactive); for `O=c1ccn(C2CC(O)C(COC(c3ccccc3)(c3ccccc3)c3ccccc3)O2)c(=O)[nH]1` (stereo not given), 102% (inactive).
For `CCCCCCCCCCCC[N+](C)(C)Cc1ccccc1`, the growth was -0.287% (active).
Still for that read-out and setting: for `CCCCCCCCCCCCCCCCCCOCC(COP(=O)([O-])OCC[N+](C)(C)C)OC` (stereo not given) the value was 95.9% (inactive).
For the compound `OC(CN1CCCC2CCCCC21)c1cc2ccccc2c2ccccc12` (stereo not given), the growth is 30.6% (inactive).
Consider `COc1ccc(CC(=O)c2ccc(O)cc2O)cc1`, for which the growth is 130% (inactive).
Take `CCC(C)(C)c1cc(O)c(C(C)(C)CC)cc1O`: the growth was 37.2% (inactive).
Same read-out and setting: in the case of `CC(=O)Nc1cc(C)ccc1C` it was 102% (inactive); in that of `O=C(C(=Cc1ccccc1)C(=O)c1ccccc1)c1ccccc1`, 66.3% (inactive) and 85.7% (inactive); in that of `NC1=C(Cl)C(=O)c2ccccc2C1=O`, 12.3% (inactive).
Turning to `O=C1C=C(O)c2ccccc2C1=O.[Ag]`, the growth is 117% (inactive).
For the compound `CCCCCCCCCCSC(=N)N`, the growth was 67% (inactive).
On the same count and under the same terms, in the case of `Clc1cc(Cl)c(Cl)nn1` it was 114% (inactive).
With `Nc1nc(=S)c2ncn(C3OC(CO)C(O)C3O)c2[nH]1` (stereo not given), the growth was 112% (inactive) and 8.33% (active).
Still for that read-out and setting: in the case of `CSC1SCC2C(=O)N(C)C(C(C)C)C(=O)OCC(NC(=O)c3cnc4ccccc4n3)C(=O)NC(C)C(=O)N(C)C1C(=O)N(C)C(C(C)C)C(=O)OCC(NC(=O)c1cnc3ccccc3n1)C(=O)NC(C)C(=O)N2C` (stereo not given) it was 5.79% (active); in that of `O=[N+]([O-])C1=C(c2ccccc2)SC=C(c2ccccc2)S1`, 73.6% (inactive); in that of `COC(=O)C1C(O)C(C)C(O)C(C)C=C(C)C2=C3C(=C(C)C(=O)c4c(O)c(c(C)c(OC(C)=O)c43)NC(=O)C(C)=C/C=C\C(C)C(O)C(C)C1O)OCO2` (stereo not given), 113% (inactive).
On the same count and under the same terms, for `O=C1C=CC(=CC=C2C=CN(CCCCCCCCCCCO)C=C2)C=C1` the value was 30.2% (inactive).
Same read-out and setting: for `CCCCCCCCCCCCSC(=NC)NC` the value was 36.8% (inactive) and 71.7% (inactive); for `CC(=O)OCC(OC(C)=O)C(OC(C)=O)C(OC(C)=O)C(OC(C)=O)C(/C=N/Nc1ccccc1)=N/Nc1ccccc1` (stereo not given), 71.8% (inactive); for `Nc1ccc2cc3ccc(N)cc3nc2c1`, 122% (inactive) and 11.3% (inactive).
As for `CN1CCN(CCCN2c3ccccc3Sc3ccc(C(F)(F)F)cc32)CC1`, the growth was 92% (inactive).
On the same count and under the same terms, in the case of `CC[N+](CC)=c1ccc2nc3c(cc(N)c4ccccc43)oc-2c1` it was -56.8% (active).
As to `NNc1ccc2ccccc2c1`, the growth was 92.1% (inactive) and 99.6% (inactive).
On the same count and under the same terms, in the case of `Oc1ccc(N=Nc2ccccn2)c(O)c1` it was 32.7% (inactive); in that of `CC(C)(C)CC(C)(C)c1ccc(OCCO)cc1`, 116% (inactive); in that of `NNc1c2ccccc2nc2ccccc12`, 51.4% (inactive).
Same read-out and setting: in the case of `N=S(c1ccccc1[N+](=O)[O-])c1ccccc1[N+](=O)[O-]` it was -58.8% (active).
For `O=C(O)COc1ccc(OCC(=O)O)cc1`, the growth is 16.7% (inactive).
Consider `CCO/C=C1\SC(=S)N(c2cccc(O)c2)C1=O`, for which the growth is 102% (inactive).

Still in this experiment, the particulars now being: 100 µM.
On to `O=c1ccn(C2CC(O)C(COC(c3ccccc3)(c3ccccc3)c3ccccc3)O2)c(=O)[nH]1` (stereo not given), for which the growth is 47.8% (inactive).
